# Assay results: PubChem BioAssay
# Active and inactive are the calls of the source. Unless noted, the rule behind the calls is not given here.
# Experiments:
# [1] = HepG2 liver cancer cell viability effects, profiling panel, resazurin fluorescence, 24 h, PK04 Diversity Set (AID 1172); conditions: higher = more signal
# [2] = basal S. cerevisiae growth modulation, no modifier, primary screen, OD600, strain BY4716, 24 h, basal condition (AID 1173); conditions: OD600, 24 h, higher = more signal, called active from +8 up or from −8 down
# [3] = MM1S myeloma cell viability, profiling panel, resazurin fluorescence, basal, 24 h, PK04 Diversity Set (AID 1174); conditions: higher = more signal, called active from +8 up or from −8 down;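 note: MM1S multiple myeloma cell line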
# [4] = target: Dihydroorotate dehydrogenase (quinone), mitochondrial (Plasmodium falciparum (isolate 3D7)) (UniProt Q08210); assay: PfDHODH enzyme inhibitors, primary screen, biochemical, C-terminal His tag, absorbance 600 nm (AID 1175); conditions: DCIP absorbance 600 nm, higher = more signal, called active from +8 up or from −8 down;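 note: recombinant parasite enzyme with a five histidine tag at its C terminus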
# Sequence of Dihydroorotate dehydrogenase (quinone), mitochondrial (Plasmodium falciparum (isolate 3D7)) (Q08210 whole entry, looked up): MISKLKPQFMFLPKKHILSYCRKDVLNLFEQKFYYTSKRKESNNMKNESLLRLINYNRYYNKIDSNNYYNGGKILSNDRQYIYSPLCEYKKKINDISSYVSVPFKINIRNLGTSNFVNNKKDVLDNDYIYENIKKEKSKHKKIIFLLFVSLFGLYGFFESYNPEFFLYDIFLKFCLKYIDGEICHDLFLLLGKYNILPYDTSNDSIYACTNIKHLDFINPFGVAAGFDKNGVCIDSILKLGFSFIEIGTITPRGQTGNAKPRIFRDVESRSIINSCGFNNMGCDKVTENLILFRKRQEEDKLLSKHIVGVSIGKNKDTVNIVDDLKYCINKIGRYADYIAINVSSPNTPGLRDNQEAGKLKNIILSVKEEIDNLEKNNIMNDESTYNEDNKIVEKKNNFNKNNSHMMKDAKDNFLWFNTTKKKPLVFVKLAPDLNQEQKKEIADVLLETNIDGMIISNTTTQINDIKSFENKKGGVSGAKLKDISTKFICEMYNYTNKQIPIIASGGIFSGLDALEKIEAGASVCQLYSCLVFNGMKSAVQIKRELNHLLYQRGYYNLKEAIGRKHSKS
# [5] = P. aeruginosa biofilm formation inhibitors, primary screen, strain PAO1, LB-PBS medium, absorbance 600 nm (AID 1176); conditions: P. aeruginosa PAO1 growth/biofilm, A600, 12 h; higher = more signal
# [6] = S. cerevisiae RM11-1a growth modifiers, primary screen, strain RM11-1a, OD600, basal, 24 h (AID 1177); conditions: OD600, 24 h, higher = more signal, called active from +8 up or from −8 down;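 note: cultures grown under basal conditions with no added stressor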
# [7] = E. coli acrAB mutant growth effects, primary screen, E. coli filamentation inducers, strain DRC39, OD650, 24 h (AID 1178); conditions: higher = more signal, called active from +8 up or from −8 down;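 note: growth measured as culture turbidity by optical density at 650 nm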
# [8] = E. coli acrAB mutant growth effects, primary screen, E. coli filamentation inducers, strain DRC39, OD650, 48 h (AID 1179);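 note: screen aims at cell division blockers that make cells filament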; conditions: E. coli DRC39 delta-acrAB growth, higher = more signal, called active from +8 up or from −8 down
# [9] = RPMI8226 myeloma cell viability, profiling panel, resazurin fluorescence, basal, 24 h, PK04 Diversity Set (AID 1180); conditions: higher = more signal;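 note: RPMI8826 multiple myeloma cell line at 5000 cells per well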
# [10] = target: E3 ubiquitin-protein ligase XIAP (Homo sapiens) (UniProt P98170); assay: XIAP binders, primary screen, biophysical, small-molecule microarray, fluorescence 635 nm (AID 1181); conditions: small-molecule microarray binding, higher = more signal;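 note: score merges 667 nm emission and signal to noise over triplicate slides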
# Sequence of E3 ubiquitin-protein ligase XIAP (Homo sapiens) (P98170 whole entry, looked up): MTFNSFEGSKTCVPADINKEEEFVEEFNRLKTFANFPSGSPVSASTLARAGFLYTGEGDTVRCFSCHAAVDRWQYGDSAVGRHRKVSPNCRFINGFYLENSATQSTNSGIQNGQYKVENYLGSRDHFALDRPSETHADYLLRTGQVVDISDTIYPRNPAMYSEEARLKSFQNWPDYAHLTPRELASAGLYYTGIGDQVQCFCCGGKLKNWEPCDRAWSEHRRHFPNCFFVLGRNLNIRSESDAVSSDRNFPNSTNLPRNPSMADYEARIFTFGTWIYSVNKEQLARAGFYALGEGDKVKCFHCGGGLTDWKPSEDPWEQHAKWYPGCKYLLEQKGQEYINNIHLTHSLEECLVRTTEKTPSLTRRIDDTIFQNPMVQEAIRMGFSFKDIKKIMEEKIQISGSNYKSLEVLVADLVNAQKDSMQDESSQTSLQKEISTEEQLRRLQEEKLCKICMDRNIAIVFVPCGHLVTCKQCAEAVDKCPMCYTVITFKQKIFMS
# [11] = tested on: XIP peptide (Xip251-270) binding; assay: small-molecule binders of XIP peptide, primary screen, biochemical, small-molecule microarray, fluorescence 635/667 nm, 0.1 µg/mL protein (AID 1182); conditions: fluorescent protein binding, 635 nm, higher = more signal, called active from +8 up or from −8 down
# [12] = tested on: XIP peptide (Xip251-270); assay: small-molecule binders of XIP peptide, primary screen, biochemical, small-molecule microarray, fluorescence 635/667 nm, 0.5 µg/mL protein (AID 1183); conditions: small-molecule microarray binding, fluorescence 635 nm; higher = more signal
# [13] = Plasmodium falciparum growth inhibition, primary screen, strain 3D7, DAPI fluorescence, 100 nL (AID 1184);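 note: parasites grown inside human red blood cells in medium with human serum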; conditions: P. falciparum 3D7 growth, 3 d, higher = more signal
# [14] = target: Homeobox protein Hox-A13 (Mus musculus) (UniProt Q62424); assay: inhibitors of HoxA13-DNA binding, primary screen, biochemical, fluorescence polarization, labeled oligonucleotide (AID 1185); conditions: 15 min, higher = more signal, called active from +8 up or from −8 down
# Sequence of Homeobox protein Hox-A13 (Mus musculus) (Q62424 whole entry, looked up): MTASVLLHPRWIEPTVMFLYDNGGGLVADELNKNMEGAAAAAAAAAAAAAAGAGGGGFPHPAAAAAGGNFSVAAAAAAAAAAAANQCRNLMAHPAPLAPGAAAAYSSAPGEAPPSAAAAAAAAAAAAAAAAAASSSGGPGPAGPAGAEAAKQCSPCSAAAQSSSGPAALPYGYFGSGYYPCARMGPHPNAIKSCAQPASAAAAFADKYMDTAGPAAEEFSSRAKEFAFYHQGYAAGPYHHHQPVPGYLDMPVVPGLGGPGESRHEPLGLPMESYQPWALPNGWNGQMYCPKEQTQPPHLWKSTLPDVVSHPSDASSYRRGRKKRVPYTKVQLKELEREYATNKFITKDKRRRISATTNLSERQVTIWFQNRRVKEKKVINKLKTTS
# [15] = inhibitors of hydroxyurea-induced Chk1 phosphorylation, primary screen, imaging, HeLa, phospho-Chk1 antibody, percent positive cells (AID 1186); conditions: hydroxyurea-induced phospho-Chk1 immunofluorescence imaging, higher = more signal
# [16] = inhibitors of hydroxyurea-induced Chk1 phosphorylation, primary screen, imaging, HeLa, phospho-Chk1 nuclear intensity (AID 1187); conditions: hydroxyurea-induced phospho-Chk1 immunofluorescence imaging, higher = more signal
structure (smiles),measurement,setting,value
CO[C@H]1O[C@H](CO)[C@@H](OC(=O)Nc2cccc(F)c2)[C@H](OC(=O)Nc2ccccc2)[C@H]1OC(=O)Nc1ccccc1,z-score,[1],-2.71
same,z-score,[2],0.311 (inactive)
same,z-score,[3],-4.75 (inactive)
same,composite z-score,[4],-0.599 (inactive)
same,z-score,[5],-0.261 (inactive)
same,z-score,[6],1.77 (inactive)
same,z-score,[7],1.11 (inactive)
same,z-score,[8],0.194 (inactive)
same,z-score,[9],-4.5
same,composite z-score,[10],0.072
same,composite z-score,[11],0.879 (inactive)
same,composite z-score,[12],0.882
same,z-score,[13],-2.38
same,z-score,[14],-5.97 (inactive)
same,z-score,[15],-0.357 (inactive)
same,z-score,[16],0.161 (inactive)
CCOC(=O)C[C@H]1[C@H](OC(=O)c2ccc(C(=O)c3ccccc3)cc2)[C@@H](NC(=O)c2ccccc2)c2cc(OCCCO)ccc2N1C(=O)c1ccccc1,z-score,[1],-0.529
same,z-score,[2],0.783 (inactive)
same,z-score,[3],-0.224 (inactive)
same,composite z-score,[4],-0.206 (inactive)
same,z-score,[5],0.137 (inactive)
same,z-score,[6],0.144 (inactive)
same,z-score,[7],0.158 (inactive)
same,z-score,[8],0.293 (inactive)
same,z-score,[9],0.247
same,composite z-score,[10],-0.0152
same,composite z-score,[11],-0.492 (inactive)
same,composite z-score,[12],0.59
same,z-score,[13],-0.263
same,z-score,[14],-1.19 (inactive)
same,z-score,[15],0.743 (inactive)
same,z-score,[16],0.943 (inactive)
CC(C)NC(=O)[C@@H]1c2ccccc2C(=O)N(C(C)C)[C@H]1c1ccc(CO)cc1,z-score,[1],1.02
same,z-score,[2],-0.37 (inactive)
same,z-score,[3],0.537 (inactive)
same,composite z-score,[4],0.654 (inactive)
same,z-score,[5],-0.397 (inactive)
same,z-score,[6],0.0971 (inactive)
same,z-score,[7],0.494 (inactive)
same,z-score,[8],0.671 (inactive)
same,z-score,[9],0.135
same,composite z-score,[10],-0.398
same,composite z-score,[11],0.736 (inactive)
same,composite z-score,[12],0.226
same,z-score,[13],-0.25
same,z-score,[14],-2.52 (inactive)
same,z-score,[15],-0.0669 (inactive)
same,z-score,[16],0.385 (inactive)
CCCC=C(CCC)[C@@H](NC(=O)OCC(C)C)c1ccccc1,z-score,[1],-0.624
same,z-score,[2],1.08 (inactive)
same,z-score,[3],-0.863 (inactive)
same,composite z-score,[4],-4.03 (inactive)
same,z-score,[5],2.77 (inactive)
same,z-score,[6],0.396 (inactive)
same,z-score,[7],-0.526 (inactive)
same,z-score,[8],-1.64 (inactive)
same,z-score,[9],0.0342
same,composite z-score,[10],-0.0852
same,composite z-score,[11],-0.0053 (inactive)
same,composite z-score,[12],0.45
same,z-score,[13],-1.02
same,z-score,[14],2.97 (inactive)
same,z-score,[15],0.714 (inactive)
same,z-score,[16],0.115 (inactive)
O=C1OCC=C[C@H]2OC34C=CCN(Cn5nnc6ccccc65)C(=O)[C@H]3N(CCCCCO)C(=O)[C@@H]4[C@@H]12 (some centres undefined),z-score,[1],0.0883
same,z-score,[2],0.21 (inactive)
same,z-score,[3],-0.0233 (inactive)
same,composite z-score,[4],-1.24 (inactive)
same,z-score,[5],0.193 (inactive)
same,z-score,[6],-0.273 (inactive)
same,z-score,[7],-0.293 (inactive)
same,z-score,[8],-0.571 (inactive)
same,z-score,[9],-0.0297
same,composite z-score,[10],0.515
same,composite z-score,[11],0.537 (inactive)
same,composite z-score,[12],0.193
same,z-score,[13],-0.133
same,z-score,[14],-3.27 (inactive)
same,z-score,[15],-0.288 (inactive)
same,z-score,[16],-0.398 (inactive)
COCCCNC(=O)[C@@]1(Cc2ccccc2CN=[N+]=[N-])N=C(c2ccc(OCCCO)cc2)O[C@H]1c1ccccc1CN=[N+]=[N-],z-score,[1],0.122
same,z-score,[2],-1.03 (inactive)
same,z-score,[3],-1.92 (inactive)
same,composite z-score,[4],1.06 (inactive)
same,z-score,[5],0.218 (inactive)
same,z-score,[6],-0.016 (inactive)
same,z-score,[7],2.15 (inactive)
same,z-score,[8],0.707 (inactive)
same,z-score,[9],-4.14
same,composite z-score,[10],0.244
same,composite z-score,[11],1.01 (inactive)
same,composite z-score,[12],0.443
same,z-score,[13],-2.23
same,z-score,[14],-4.09 (inactive)
same,z-score,[15],-0.485 (inactive)
same,z-score,[16],-0.763 (inactive)
COc1ccc([Si](C)(C)[C@@H]2[C@@H](CCn3cc(CCO)nn3)O[C@]3(C(=O)N(Cc4cccc(N5C(=O)c6cccc7cccc5c67)c4)c4ccccc43)[C@H]2C)cc1,z-score,[1],-3.66
same,z-score,[2],0.348 (inactive)
same,z-score,[3],-6.83 (inactive)
same,composite z-score,[4],0.0598 (inactive)
same,z-score,[5],-0.459 (inactive)
same,z-score,[6],1.69 (inactive)
same,z-score,[7],-0.162 (inactive)
same,z-score,[8],-0.831 (inactive)
same,z-score,[9],-6.09
same,composite z-score,[10],-0.0999
same,composite z-score,[11],1.49 (inactive)
same,composite z-score,[12],0.589
same,z-score,[13],-2.81
same,z-score,[14],-2.66 (inactive)
same,z-score,[15],-0.953 (inactive)
same,z-score,[16],-0.813 (inactive)
COC(=O)[C@H](Cc1ccccc1)N[C@H](/C=C/C1CC1)[C@@H](O)Cc1ccccc1,z-score,[1],1
same,z-score,[2],-4.55 (inactive)
same,z-score,[3],1.2 (inactive)
same,composite z-score,[4],1.14 (inactive)
same,z-score,[5],-0.708 (inactive)
same,z-score,[6],-1.44 (inactive)
same,z-score,[7],1.58 (inactive)
same,z-score,[8],0.398 (inactive)
same,z-score,[9],0.663
same,composite z-score,[10],-0.195
same,composite z-score,[11],-0.126 (inactive)
same,composite z-score,[12],0.34
same,z-score,[13],-0.873
same,z-score,[14],-5.24 (inactive)
same,z-score,[15],-0.748 (inactive)
same,z-score,[16],-0.39 (inactive)
COCC(=C=CC[C@@H](O)c1ccc(OCCO)cc1)C[C@@H](O)c1ccccn1,z-score,[1],-0.495
same,z-score,[2],-0.58 (inactive)
same,z-score,[3],-0.46 (inactive)
same,composite z-score,[4],-2.5 (inactive)
same,z-score,[5],1.05 (inactive)
same,z-score,[6],-0.0975 (inactive)
same,z-score,[7],0.0525 (inactive)
same,z-score,[8],0.0639 (inactive)
same,z-score,[9],-0.104
same,composite z-score,[10],0.0785
same,composite z-score,[11],1.51 (inactive)
same,composite z-score,[12],-0.161
same,z-score,[13],0.797
same,z-score,[14],-5.97 (inactive)
same,z-score,[15],0.117 (inactive)
same,z-score,[16],0.265 (inactive)
